# Bioassay records (PubChem)
# 15-hLO-2 inh: inhibitors of human 15-lipoxygenase 2 (ALOX15B). 110,000 compounds, 0.56% hits. purified 15hLO-2, xylenol orange hydroperoxide absorbance. O15296. Potency, µM (top dose mostly 57.1 µM), for inactives: top-dose activity change, negative = inhibition, most hits filed as inhibitors; further: potency means the concentration at half of the fitted maximal effect; nearly all actives have a fitted effect of over 60% in size
#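 Read-out: hydroperoxide product oxidises ferrous iron, measured as xylenol orange complex via the 573-to-405 nm absorbance ratio after 30 min. Reaction: 50 nM enzyme, 15 min compound preincubation, 45 uM arachidonic acid, 90 min RT, Hepes pH 7.5 with Triton X-100.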
# IMPase cell inh: IMPase inhibition in cells; P97697; CHO-M1 cells, IP1 accumulation, HTRF TR-FRET ratio; inhibition (IP1 accumulation), % at 46.1 µM; 120,000 tested, under 10 active; AID 901; active means well fitted curve in the direction sought with a large enough effect in the signal ratio, not every such curve was filed as active; inconclusive means small, poorly fitted or top-dose-only effect, or a change in a side signal; inactive means no such curve, though single readings can be large or run the other way; the % refers to the signal ratio;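 further: cells stimulated with carbachol in lithium chloride buffer; plate controls were DMSO basal wells for no effect and reference inhibitor wells for full effect; higher means more IMPase inhibition seen as more IP1 and lower FRET ratio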
#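 Elevated IP1 in lysates lowers TR-FRET signal (665/620 ratio and 620 channel reported). Cells were CHO-M1, given carbachol (50 uM as added) plus 50mM LiCl, pH 7.4, 30 min, 37C; compounds titrated up to 46 uM; AC50 by Hill equation.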
# HPGD inh: HPGD (human) dehydrogenase inhibition; P15428; purified HPGD, NADH fluorescence kinetic, PGE2 substrate; Potency, µM, inactives show top-dose activity change, negative = inhibition, most hits filed as inhibitors; 150,000 compounds, 4.3% hits; AID 894; active means well fitted inhibition curve with a large enough effect, not every such curve was filed as active; inconclusive means small, poorly fitted or top-dose-only effect, or another doubt; inactive means no such curve, though single readings can be large or run the other way; further: potency means the concentration at half of the fitted maximal effect
#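 20 nM HPGD preincubated 15 min at room temperature with compound in 50 mM Tris-HCl pH 8, 0.01% Tween 20. Started with 1 mM NAD+ and 30 uM prostaglandin E2; NADH fluorescence (360/450 nm) read 5 times over 30-s intervals, last minus first.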
# IMPase Li cell: membrane-permeable IMPase blocker, potentiated with lithium; 210,000 compounds, 0.35% hits; AID 1457; Potency, µM (doses to about 59.4 µM), without a hit: top-dose activity, negative = IMPase inhibition, usual class: inhibitors; CHO-M1 cells, IP1 TR-FRET (IP-One), carbachol + lithium;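 further: IP1 builds up when IMPase is blocked and the TR-FRET signal falls; potency means the concentration at half of the fitted maximal effect; plate controls were basal vehicle for no effect and high inhibitor control for full effect; nearly all actives have a fitted effect of over 50% in size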
#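 Test compounds were applied to CHO-M1 cells previously cultured for 16–30 h at 2000 per well. A small lithium amount accompanied them; after 30 min at 37C, IP1 was quantified by TR-FRET.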
# PNC inhibitor: perinucleolar compartment assembly inhibition; activity change (PNC), negative = inhibition, % at 10 µM; PC3M PTB-GFP, PNC prevalence imaging, 16 h; stronger effect = lower value; AID 2417; 140,000 compounds, 3.1% hits;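 active means readout at or below -70, meaning at least 70% loss of cells showing the perinucleolar compartment, a nuclear body marking cancer cells; inconclusive means readout between -30 and a set limit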;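 further: plate controls were DMSO wells for no effect and camptothecin positive control wells for full effect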
#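 Read-out is percentage of cells bearing a perinucleolar compartment, from automated 20x imaging of fixed, Hoechst-stained PC3M PTB-GFP cells. Cells were seeded 4 h, then exposed 16 h to compound (23 nl of library stock) in duplicate plates.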
# 12-hLO inh: blocks human 12-lipoxygenase activity | 150,000 compounds, 0.12% hits | P18054 | AID 1452 | Potency, µM (doses to about 57.1 µM), inactives show at the highest dose activity change, negative = inhibition, usual class: inhibitors | purified 12-hLO, xylenol orange hydroperoxide absorbance; further: potency means the concentration at half of the fitted maximal effect; nearly all actives have a fitted effect of over 55% in size
# Target sequence (P18054 whole entry, looked up): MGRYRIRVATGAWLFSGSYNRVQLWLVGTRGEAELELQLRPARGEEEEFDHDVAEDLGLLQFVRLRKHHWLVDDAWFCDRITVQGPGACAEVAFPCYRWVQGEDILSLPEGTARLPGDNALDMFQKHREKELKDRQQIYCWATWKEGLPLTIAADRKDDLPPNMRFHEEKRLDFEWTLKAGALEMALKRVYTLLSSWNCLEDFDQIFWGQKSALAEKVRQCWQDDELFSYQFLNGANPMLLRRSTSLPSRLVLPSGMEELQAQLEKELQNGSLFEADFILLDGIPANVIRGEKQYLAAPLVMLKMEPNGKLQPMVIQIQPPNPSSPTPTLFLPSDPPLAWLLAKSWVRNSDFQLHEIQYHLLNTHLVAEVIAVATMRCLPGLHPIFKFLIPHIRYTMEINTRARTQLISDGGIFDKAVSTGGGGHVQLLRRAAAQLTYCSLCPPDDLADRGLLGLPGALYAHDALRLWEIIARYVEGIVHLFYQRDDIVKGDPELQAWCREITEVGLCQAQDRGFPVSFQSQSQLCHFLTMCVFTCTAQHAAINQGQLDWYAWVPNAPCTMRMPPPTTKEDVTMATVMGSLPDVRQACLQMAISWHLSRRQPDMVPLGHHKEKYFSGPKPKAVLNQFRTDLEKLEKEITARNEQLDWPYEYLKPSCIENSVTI
#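 150 nM 12hLO, 25 mM Hepes pH 7.0 + 0.01% Triton X-100; cpd preinc 15 min RT; 40 uM arachidonic acid, 30 min RT; Fe-XO 30 min; A573/A405 ratio as read-out.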
# * marks the source's active call; other numbers are inactive results; ? = inconclusive; . = not tested or not shown; ! = a repeat was not active; [ ] = another dose, or the depositor's remark. In the library only some 5.4% were active in any assay of this set; here they are far more common. Unless noted, the call rests on the fitted dose curve; in most records, active means well fitted curve in the direction sought with a large enough effect; inconclusive means small, poorly fitted or top-dose-only effect, or another doubt; inactive means no such curve, though single readings can be large; an effect the other way counts as inactive or inconclusive. Unless noted, on the % scale 0 is the no-effect control and ±100 the full control effect.
SMILES,15-hLO-2 inh,IMPase cell inh,HPGD inh,IMPase Li cell,PNC inhibitor,12-hLO inh
CCOC(=O)/C(=C/C=C1\Sc2ccccc2N1CC)C(C)=O,.,.,28.2µM*,42.4%,6.3,-11.4%
COC(=O)CSc1nnc([C@H](Cc2ccccc2)NC(=O)OC(C)(C)C)o1,-6.2%,2.4,-4.5%,9.5%[38.3 µM],68.3,-5.0%
CCCCc1ccc(NC(=O)CC(C)(C)C)cc1,.,.,14.1µM*,4.2%,44.1,2.6%
Cc1cc(O)c(C=O)c2c1C(=O)Oc1c(COC(=O)/C=C/C(=O)O)c(O)c(C(=O)O)c(C)c1O2,3.2%,.,1.41µM*,-20.8%,.,?
CC1=NN(c2ccccc2)C(=O)C1c1ccccc1 (centres undefined),.,.,0.1%,15.7%,-90.9*,-5.8%
N#Cc1c(-c2ccccc2)nc(SCC(=O)Nc2nnc(C(F)(F)F)s2)[nH]c1=O,.,.,.,11.2µM*,.,.
COc1cccc(-c2nc(SCC(=O)NC3CCCC3)c(-c3ccccc3)[nH]2)c1,.,11.0,.,.,.,.
COc1ccc(C(=O)/C=C/c2ccccc2)c(OC)c1,.,.,.,-4.4%,.,.
Cc1ccccc1C,-8.4%,.,-7.2%,14.9%,.,-1.7%
Cc1cc(NS(=O)(=O)c2ccc(NC(=O)CCCC(=O)O)cc2)nc(C)n1,.,?,-1.5%,-2.2%,-88.4*,2.7%
COc1ccc(C(=O)Oc2ccc(C(c3c(C)[nH][nH]c3=O)c3c(C)[nH][nH]c3=O)cc2)cc1,.,12.1,.,.,.,.
CC1CCN(C(=O)C(Cc2ccccc2)n2cccc2)CC1 (centres undefined),-0.4%,-3.6,28.2µM*,36.2%[38.3 µM],?,-5.2%
Cc1ccc2nc(NC(=O)CN(C)S(=O)(=O)c3cccc4nsnc34)sc2c1,8.4%[2.29 µM],-0.1,-0.5%,4.8%[38.3 µM],-122.4*,-2.1%
CC(C)(CO)N=Cc1c(O)[nH]c2ccccc12,5.3%,-2.6,-0.6%,-5.2%[38.3 µM],-0.7,4.5%
O=C(NNC1=NCCCCC1)c1ccccc1,8.7%,1.5,14.1µM*,4.3%[38.3 µM],16.8,0.5%
O=C(N/N=C/c1ccc(OCC(=O)N2CCCCC2)cc1)c1ccccc1O,.,10.3,22.4µM*,4.1%,-9.4,-3.8%
COc1ccc(CCNC(=O)NC2CCCCC2)cc1OC,3.3%,-1.3,-10.3%,-2.9%[38.3 µM],-80.9*,1.3%
CCOc1ccc(N2C(=O)CC(SCC(=O)O)C2=O)cc1 (centres undefined),.,.,.,1.3%,.,.
O=C(COc1ccc(/C=N/NC(=O)c2ccccc2O)cc1)Nc1ccccc1,.,.,.,33.4%,.,.
CCc1ccc(C2C(C#N)=C(N)SC(N)=C2C#N)cc1,?,-9.2,35.5µM*,?,?,?
c1ccc(C[n+]2cccc3c4ccccc4ccc32)cc1,15.1%,15.7,?,25.1%[38.3 µM],30.3,8.6%
CCCCC[C@H](O)/C=C/[C@H]1C=CC(=O)[C@@H]1C/C=C\CCCC(=O)O,.,.,22.4µM*!,3.4%,-96.1*,-15.3%
Cc1ccc(/C=N/NC(=O)NC2CCCCC2)o1,.,.,.,29.8%,.,.
O=C(Cn1nnc(-c2ccccc2F)n1)Nc1cccc2ncccc12,-9.5%,?,-5.4%,-31.3%[38.3 µM],-81.8*,-3.0%
COc1cc(C2C(C#N)=C(N)Oc3cc(N)ccc32)cc(OC)c1OC (centres undefined),.,2.7,-17.3%,0.4%,-89.3*,6.7%
SMILES,15-hLO-2 inh,IMPase cell inh,HPGD inh,IMPase Li cell,PNC inhibitor,12-hLO inh
CCOc1ccccc1-c1ccc(C(=O)O)s1,-0.8%[0.0915 µM],.,?,-24.6%,.,0.8%[0.00818 µM]
CC(Oc1ccc(Cl)cc1Cl)C(=O)Nn1cnnc1 (centres undefined),.,-3.2,4.4%,-3.1%,-118.9*,3.6%
Nc1ccc(C(=O)OCC(=O)N2CCc3ccccc3C2)cc1[N+](=O)[O-],.,.,12.6µM*,-6.2%,38.8,7.1%
Cc1cc(NC(c2nnc(-c3ccccc3)o2)c2ccccc2F)ccc1Br (centres undefined),.,1.4,.,.,.,.
Cc1ccccc1-n1c(SCC(N)=O)nc2sc(-c3ccccc3)cc2c1=O,-0.3%,0.7,-28.6%,10.0%[38.3 µM],?,4.0%
C[C@H](NC(=O)/C(C#N)=C/c1ccc(O)c(O)c1)c1ccccc1,?,16.3,6.2%,64.2%,.,20µM*
COc1ccc(Nc2oc(COc3ccccc3OC)nc2C#N)cc1,.,.,14.1µM*,9.7%,72.1,-7.4%
CCCc1ccc(OCC(=O)Nc2sc3c(c2C(=O)OC)CCCCC3)cc1,.,-0.4,.,.,.,.
N#Cc1c(-c2ccccc2)nc(SCC(=O)Nc2ccccc2)[nH]c1=O,.,?,-24.9%,?,30.6,0.3%
CN=C1N[C@H](c2ccccc2)N(c2ccccc2)S1,25.1µM*,20.7,12.6µM*,39.4%,.,?
Cc1nc(NC(=O)CSc2nc3cccnc3n2C2CCCCC2)sc1C,-14.9%,-4.6,-12.0%,-29.3%[38.3 µM],-124.9*,0.1%
O=c1[nH]c(NCc2ccccc2)nc2c1CCCC2,-0.3%,-3.3,12.6µM*,4.7%,-23.2,7.0%
COc1ccc(C(=O)/C=C/c2cc(OC)c(O)c(OC)c2)c(F)c1,.,.,14.1µM*,-4.5%,4.2,?
O=C(O)c1n[nH]c2ccccc12,11.1%,-2.7,-6.3%,-4.0%,-26.8,5.0%
COC(=O)[C@@H]1C[C@@]2(O)[C@@H](O)[C@@H](O)[C@@H](O)C[C@H]2N1Cc1ccc(C(C)(C)C)cc1,16.6%,.,-11.2%,-4.5%,.,-3.2%
Cc1ccc2nc(Nc3ccc(Br)cc3)nc(-c3ccccc3)c2c1,.,-12.3,.,.,.,.
CC(C)=CCC/C(C)=C\COc1c2ccoc2cc2oc(=O)ccc12,-6.9%,7.5,?,31.3%,.,-2.0%
CC(C)(C)c1ccc(C(=O)N2CCCN(C(=O)c3ccc(C(C)(C)C)cc3)CC2)cc1,.,.,-9.8%,7.1%,191.2,2.8%
Cc1ccc(-c2nn(C)c(=O)c3ccccc23)cc1S(=O)(=O)NCCCN(C)C,.,8.9,.,.,.,.
Cc1nnc(SCC(=O)NCC2CCCO2)n1-c1ccccc1 (centres undefined),3.4%,-9.7,-18.9%,-12.0%[38.3 µM],-118.1*,3.6%
CCOC(=O)/C(C#N)=C/c1cn(CCC(=O)O)nc1-c1ccc(OC)cc1,.,.,.,1.8%,.,.
CCCCNC(=O)Cn1cnc2sc(C)c(S(=O)(=O)N3CCN(c4ncccn4)CC3)c2c1=O,.,.,.,-7.5%,.,.
Cc1ccc(N2C(=O)C3C(C2=O)C(C(=O)c2ccc(Cl)cc2)N2CCCC32)cc1 (centres undefined),-24.6%,-7.2,-23.2%,6.3%[38.3 µM],?,?
CCCc1cc(=O)[nH]c(SCc2ccccc2Cl)n1,-12.5%,5.1,14.1µM*,11.2%[38.3 µM],18.3,-5.7%
COc1cc(NC(=O)c2cc3nc(-c4ccccc4)cc(-c4ccccc4)n3n2)c(OC)cc1Cl,.,-10.2,.,.,.,.
